Results as given in PubChem BioAssay AID430 (Sanford-Burnham Center for Chemical Genomics, 2006).
In all, about 63,000 compounds went through this assay and about 1,100 (1.7%) were called active. Cut-off read from the data, not from the text of the source: active = cytotoxicity above about 50%; inactive = the rest. What follows is part of a selection rich in actives, with near analogues and random picks from the rest. Results with a measured potency or affinity are listed apart.

Experiment: cytotoxicity in HPDE-C7 cells, cell-based, fluorescence, HTS (AID 430);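 note: cells exposed to compound for 48 hours before viability readout; 0% = vehicle and 100% = reference cytotoxic drug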
Settings: HPDE-C7 pancreatic duct cells viability, at 10 µM, hits give high values

| SMILES | cytotoxicity |
| --- | --- |
| O=c1cc(CO)oc(C(Nc2ccccn2)c2ccccc2F)c1O (stereo not drawn) | -3.3% (inactive) |
| CCOC(=O)Cn1c(=O)oc2cc(S(=O)(=O)N3CCCc4ccccc43)ccc21 | 3.6% (inactive) |
| COc1ccc(C2=CC(c3ccc(C)cc3)n3nnnc3N2)cc1 (stereo not drawn) | -1.9% (inactive) |
| COc1ccccc1CC(NC(C)=O)C(=O)NC1CCN(c2nnnn2-c2ccccc2)CC1 (stereo not drawn) | -2.9% (inactive) |
| COc1ccc(-c2oc3ncn4nc(COc5ccccc5)nc4c3c2-c2ccc(OC)cc2)cc1 | 54.9% (active) |
| CCN(c1ccccc1)c1cc(C)nc2nc(C)nn12 | -20.9% (inactive) |
| Cc1cccc(C(C)(C)C)c1OCCn1ccnc1 | 8.6% (inactive) |
| COC(=O)C1=C(C)N(c2ccc(Cl)c(Cl)c2)C(=O)C1 | 84.2% (active) |
| Cc1noc(C(=O)Nc2sc3c(c2C#N)CCC3)c1Cl | 19% (inactive) |
| Cc1cc2cc(C(c3nnnn3Cc3ccco3)N3CCc4ccccc4C3)c(=O)[nH]c2cc1C (stereo not drawn) | -4.7% (inactive) |
| Cn1c(=O)c2c(ncn2CC(=O)N2CCCc3ccccc32)n(C)c1=O | -15.8% (inactive) |
| Cc1cc(C)nc(NS(=O)(=O)c2ccc(NC(=O)CCCN3C(=O)c4ccccc4C3=O)cc2)n1 | 1.9% (inactive) |
| CCN(CC)C(=O)CSC(=Nc1ccccc1F)NC#N | 3.7% (inactive) |
| Cc1cc(OCCCCCNCCO)ccc1Cl | 18.7% (inactive) |
| CCOC(=O)Cc1cc(=O)n(-c2nc3ccccc3s2)[nH]1 | 75.9% (active) |
| CCCCOC(=O)c1ccc(NC(=O)c2ccoc2C)cc1 | 3.4% (inactive) |
| O=C(c1ccccc1F)N1CCN(S(=O)(=O)c2ccc(S(=O)(=O)N3CCCCC3)cc2)CC1 | -2.6% (inactive) |
| CCOC(=O)c1[nH]c(C)c(C(=O)Nc2cc(OC)ccc2OC)c1C | 43.5% (inactive) |
| Cc1nnc2sc(-c3csc4c3CCCC4)nn12 | -4.3% (inactive) |
| CC1(C)Cc2cccc(OCC(=O)N3CCN(S(=O)(=O)c4ccccc4)CC3)c2O1 | -2.1% (inactive) |
| COCCSc1nnc(NS(=O)(=O)Cc2ccccc2)s1 | -1.4% (inactive) |
| CC1=Nn2c(nnc2-c2n[nH]c3c2CCC3)SC1 | -3.7% (inactive) |
| CC(=O)c1sc(Nc2nc3ccc(F)cc3s2)nc1C | 58.8% (active) |
| COc1ccc(C(=O)c2ccc(OC)c(OC)c2)cc1OC | -8.6% (inactive) |
| Cc1nc(SCC(=O)NCc2ccco2)c2c3c(sc2n1)CCCC3 | -4.3% (inactive) |

| SMILES | cytotoxicity |
| --- | --- |
| CCc1[nH]nc2c1C(c1cccnc1)C(C#N)=C(N)O2 (stereo not drawn) | 4.9% (inactive) |
| COc1ccc(C2=Nn3c(nnc3-c3ccccc3)SC2)cc1OC | 3.6% (inactive) |
| CCCn1c(C)cc(=O)c2cc(NC(=O)c3ccccn3)ccc21 | 16.1% (inactive) |
| Cn1c(-c2nonc2NC(=O)c2ccc(C(C)(C)C)cc2)nc2ccccc21 | -0.1% (inactive) |
| Fc1cccc(C2CC(c3cccc(Br)c3)Nc3nnnn32)c1 (stereo not drawn) | -20.3% (inactive) |
| CCn1c(SCC(=O)Nc2oc(-c3ccccc3)c(-c3ccccc3)c2C#N)nnc1-c1ccco1 | 32.7% (inactive) |
| CCOC(=O)c1c(C)[nH]c(C(=O)OC/C(O)=C(\C#N)c2nc3ccccc3[nH]2)c1C | 89.8% (active) |
| CCN(CC)c1ccc2c(c1)OC(N)=C(C#N)C2c1cccnc1 (stereo not drawn) | 64.4% (active) |
| CCC(=O)NC1=C(C#N)C2(CCCC2)Cc2ccccc21 | 10.4% (inactive) |
| CN(c1ccc(C(=O)NCc2ccccc2)cc1)S(C)(=O)=O | -26.5% (inactive) |
| O=C(Nc1nnc(-c2ccccc2)o1)Nc1ccccc1Cl | 22.1% (inactive) |
| CC1(C)Cc2c(sc3c2c(=N)n(Cc2ccco2)c(=O)n3Cc2ccc(F)cc2)CO1 | 5.6% (inactive) |
| CCS(=O)(=O)Nc1ccc(Cc2ccncc2)cc1 | -12.1% (inactive) |
| CCC(c1nnnn1C1CCCC1)N(Cc1cccs1)Cc1cc2cc(C)ccc2[nH]c1=O (stereo not drawn) | 56.4% (active) |
| O=C(NCCCN1CCOCC1)c1cc2ccccc2oc1=O | 3.1% (inactive) |
| CCOC(=O)CC12CN3CN(C1)CC(CC(=O)OCC)(C3)C2=O | -0.6% (inactive) |
| O=C(Nc1ccc(-c2nc3ccccc3o2)cc1)c1ccc2c(c1)OCO2 | 2% (inactive) |
| CCCN(C#N)c1nc(NCC)nc(NC(C)C)n1 | -11.1% (inactive) |
| Nc1c(C(=O)NCc2ccco2)sc2nc3c(cc12)C(=O)CCC3 | 56.5% (active) |
| Cn1c(=O)[nH]c(=O)c2c1ncn2CCN1CCCCC1 | -5.6% (inactive) |
| O=C(Nn1cnnc1)c1cc(-c2ccccn2)nc2ccccc12 | 2.7% (inactive) |
| COc1ccc(OC)c(C(c2nnnn2CC2CCCO2)N2CCN(C3CCCC3)CC2)c1 (stereo not drawn) | -10.4% (inactive) |
| Nc1nc2n(n1)C(c1cccc(Cl)c1)CC(c1ccc(F)cc1)N2 (stereo not drawn) | 10.8% (inactive) |
| N#C/C(=C(/O)COC(=O)c1ccc2c(c1)OCCO2)c1nc2ccccc2[nH]1 | 24.1% (inactive) |
| CCOC(=O)c1ccc(N=c2sc(C(=O)OC)cc(=O)n2Cc2ccco2)cc1 | 116% (active) |

| SMILES | cytotoxicity |
| --- | --- |
| Cc1ccc(C)c(CN2CCCNC2=O)c1 | -5.7% (inactive) |
| COc1ccc2nc(NC(=O)c3ccc4ncsc4c3)sc2c1 | 0.5% (inactive) |
| CC(C)(C)C1CCc2nc(NC(=O)Cc3cn4ccsc4n3)sc2C1 (stereo not drawn) | 57.3% (active) |
| CCC(CC)C(=O)Nc1nnc(-c2cccs2)s1 | 5% (inactive) |
| CCn1c(N2CCC(Cc3ccccc3)CC2)nc2c1c(=O)[nH]c(=O)n2C | -25.9% (inactive) |
| Cn1c(=O)c2cc(S(=O)(=O)NCCC(=O)N3CC=C(c4ccccc4)CC3)ccc2n(C)c1=O | -11.2% (inactive) |
| CC(C)Cn1c(=O)c(C(=O)Nc2ccncc2)c(O)c2ccccc21 | 53.2% (active) |
| COCc1cc(=O)[nH]c(Nc2nc(C)c3ccc(C)cc3n2)n1 | 5.4% (inactive) |
| CSc1nc2cc(F)c(F)cc2n1C | -9.5% (inactive) |
| Cc1csc2ncc(C(=O)NCc3ccc4c(c3)OCO4)c(=O)n12 | 67.4% (active) |
| O=C(C1CCN(S(=O)(=O)c2cccc3cccnc23)CC1)N1CCCC1 | -7.2% (inactive) |
| O=C(CCc1nc2ccccc2[nH]1)Nc1ccccc1 | -8.6% (inactive) |
| CC1(C)CC(=O)C(C=Nc2ccccc2)=C(O)C1 | 2% (inactive) |
| CCNc1nc(NC(C)C)nc(N(C#N)Cc2ccccc2)n1 | 6.3% (inactive) |
| COc1ccc(-c2cnc(SCC(=O)Nc3cc(C)on3)n2Cc2ccco2)cc1 | -8.9% (inactive) |
| Nc1nc(Cl)nc2c1ncn2[C@@H]1O[C@H](CO)[C@@H](O)[C@H]1O | 8.6% (inactive) |
| CC1(C)OC(=O)N(c2ccccn2)C1(C)O (stereo not drawn) | 2.3% (inactive) |
| Cc1cc(-c2ccccc2)c2c3c(cn2n1)c(=O)n(C)c(=O)n3C | 2.6% (inactive) |
| COc1ccc(C2C(C#N)=C(N)Oc3cc(O)ccc32)cc1OC (stereo not drawn) | -6.7% (inactive) |
| COc1ccc(-c2nnc(NC(=O)C(C)C)o2)cc1 | -7.7% (inactive) |
| COc1ccc(C(=O)CSc2nnc(-c3ccc(S(=O)(=O)N4CCOCC4)cc3)o2)cc1 | 56.1% (active) |
| CC(C)c1nnc(NC(=O)CSc2nc3ccccc3s2)s1 | -8.4% (inactive) |
| COc1ccc(-c2noc(C)c2-c2ccc3ccccc3n2)c(O)c1 | 48.2% (inactive) |
| COc1ccc(NC(=O)CC2CCCCC2)cc1OC | -11.1% (inactive) |
| COc1ccc(-c2nnc(SCc3ncc(-c4ccccc4)o3)o2)cc1 | -2.9% (inactive) |

| SMILES | cytotoxicity |
| --- | --- |
| CCOC(=O)N1CCN(C(=O)c2ccc3c(c2)sc2nc(-c4ccc(OC)cc4)cn23)CC1 | 12.1% (inactive) |
| O=C(O)c1ccc(NC(=O)C2CC=CCC2C(=O)O)cc1 (stereo not drawn) | -3.4% (inactive) |
| CCS(=O)(=O)NCCc1csc(-c2ccccc2)n1 | -4.2% (inactive) |
| CCCc1ccc(Oc2cn[nH]c2-c2ccc(O)c(C)c2O)cc1 | 103% (active) |
| Cc1ccc(NC(=O)CSc2nnc(CNC(=O)c3c(F)cccc3Cl)o2)cc1 | -9.7% (inactive) |
| OC(COc1ccccc1)CN1C2=NCCCN2c2ccccc21 (stereo not drawn) | 4.3% (inactive) |
| Fc1cccc2sc(Nc3nnc(-c4ccco4)o3)nc12 | 53.7% (active) |
| CCN1CCN(c2c(Cl)cccc2NC(=O)c2ccc(Br)o2)CC1 | 1.5% (inactive) |
| COC(=O)C1=C(C)N(c2cccc(Cl)c2)C(=O)C1 | -4.9% (inactive) |
| CCOc1ccc(C2CC(=O)c3c([nH]c(C(=O)OC)c3C)C2)cc1OC (stereo not drawn) | 2.6% (inactive) |
| CCOC(=O)c1c(CN2CCN(C)CC2)n(C)c2cc(Br)c(OC)cc12 | -10.2% (inactive) |
| CCOCCCn1c(=S)[nH]c2cc(C(=O)N3CCC(C(N)=O)CC3)ccc2c1=O | 0.3% (inactive) |
| CN1CCN(C2=C(Cl)C(=O)N(C3CCCCC3)C2=O)CC1 | -8% (inactive) |
| COc1ccccc1-n1c(SC)nc(O)cc1=O | 4.6% (inactive) |
| CC(=O)Nc1cccc(NC(=O)c2ccco2)c1 | -14.2% (inactive) |
| COc1ccc(N2CCN(c3nc4c(c(=O)[nH]c(=O)n4C)n3CCCc3ccccc3)CC2)cc1 | -7.6% (inactive) |
| COc1ccc(-c2noc(-c3ccccc3Cl)n2)cc1OC | 0.6% (inactive) |
| N#Cc1c(NC(=O)CCN2C(=O)c3ccccc3C2=O)oc(-c2ccccc2)c1-c1ccccc1 | 18.8% (inactive) |
| Oc1ccc(CNc2ccc(F)cc2)c2cccnc12 | 45.3% (inactive) |
| Cc1ccnc(SCC(=O)Nc2oc(-c3ccccc3)c(-c3ccccc3)c2C#N)n1 | 24.1% (inactive) |
| Clc1ccc2nc(CN3CCCc4ccccc43)cn2c1 | 23.1% (inactive) |
| CCOc1ccc(S(=O)(=O)Nc2cccc(Cl)c2)cc1 | 57.6% (active) |
| Cn1c(Cc2ccccc2)nnc1SCC(=O)Nc1ccccc1N1CCOCC1 | 2.9% (inactive) |
